# Assay results as given in PubChem BioAssay AID2025 (NMMLSC, 2009).
# The campaign covered roughly 330,000 compounds. About 980 (0.3%) were called active.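 Rule for the calls: active = percent response vs DMSO below 50%; inconclusive = fewer than 70 events counted for the yeast strain; inactive = the rest.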 What follows is part of a selection rich in actives, with near analogues and random picks from the rest.
# Experiment: RPL19A-GFP expression modulators in yeast, primary screen, cell-based, S. cerevisiae, multiplex flow cytometry, MLPCN (AID 2025);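 note: median channel GFP fluorescence of the barcoded RPL19A-GFP strain; ratio of sample median GFP to plate DMSO average so 100% = DMSO; lower means less RPL19A-GFP as with rapamycin TOR inhibition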
# Details: S. cerevisiae RPL19A-GFP strain, 3 h, at 10 µM, stronger effect = lower value
row,Structure (SMILES),percent response vs DMSO
1,C/C(CCc1c[nH]c2ccccc12)=N\O,100% (inactive)
2,OC1/C(=C/c2ccc(C(F)(F)F)cc2)N2CCC1CC2 (stereo not given),97.2% (inactive)
3,NCCc1c[nH]c2ccc(O)cc12,32.1% [may fluoresce violet] (active)
4,Cc1cccc2c(CCN)c[nH]c12,101% (inactive)
5,OCC#CC[N+]1(CC#Cc2ccccc2)CCCC1,99.6% (inactive)
